Compound activity as filed in PubChem BioAssay.
The list is not random: actives were taken first. Their share in the collection is about 1.8%.
Six1-Eya2 blk – blocks human Six1 binding to Eya2; AlphaScreen GST-Six1/His-Eya2 binding, biochemical; hits give low values; Q15475+O00167; activity change, % (no concentration beside the values); 360,000 compounds, 0.56% hits
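Six1/Eya2 binding was read as AlphaScreen signal after compounds were pinned into GST-Six1 plus His-tagged Eya2 (5X stock 250/500 nM) in pH 8.0 Tris/NaCl/TCEP buffer, beads added, then incubated 1 h, 37 C, dark.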
pAkt inh – blocks phosphorylation of Akt. Neuro2A IGF-stimulated pAkt S473 HTRF, 20 min; hits give low values. activity change, % for hits at 50 µM. 360,000 compounds, 0.32% hits; in the data active means activity change below about -80%; inconclusive means mostly about -51% to -80%
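Neuro2A cells in DMEM with 0.5% FBS, overnight at 37 deg C, given compound at single 50 µM final, then IGF (6 nM final) for 20 min at 37 deg C. Lysed; phospho-Akt Ser473 by HTRF after 24 h, 665/615 ratio.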
PI5P4Ka inh – blocks human PI5P4K alpha kinase activity | 330,000 compounds, 1.2% hits | AID 652105 | max response, % | PI5P4Kalpha enzyme, ADP-Glo luminescence, 60 min; hits give low values; active means max response of -50% or lower; inconclusive means between -30% and -50%; inactive means -30% or higher; further: value at the top dose of about 77 µM
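Quantitative HTS of the MLSMR library against PI5P4Kalpha with substrate. ATP added last at 5 microM final; room temperature, 60 minutes. Remaining ATP depleted, ADP converted and read as luminescence.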
CtBP-E1A inh – inhibitors of CtBP/E1A interaction; 340,000 compounds, 0.49% hits; AlphaScreen GST-E1A/His-CtBP binding, 1536-well; hits give low values; activity change, % (no concentration beside the values); AID 651724
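Protein mix (5X: 125 nM each GST-E1A, His-CtBP) was incubated with pinned compound 2 h at 37 deg C in dark, in 50 mM Tris pH 8.0 buffer with 300 mM NaCl. Glutathione donor and nickel acceptor beads followed; AlphaScreen signal read after 1 h.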
PI4K2A inh – blocks human PI4K2A kinase activity | purified PI4K2A, ADP-Glo luminescence, 1 h; hits give low values | activity change, negative = inhibition, % at 76.9 µM | 420,000 compounds, 0.13% hits; in the data active means activity change below about -50%; inconclusive means mostly about -30% to -49%;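 further: -100% = wells without enzyme as full effect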
Target sequence (Q9BTU6 whole entry, looked up): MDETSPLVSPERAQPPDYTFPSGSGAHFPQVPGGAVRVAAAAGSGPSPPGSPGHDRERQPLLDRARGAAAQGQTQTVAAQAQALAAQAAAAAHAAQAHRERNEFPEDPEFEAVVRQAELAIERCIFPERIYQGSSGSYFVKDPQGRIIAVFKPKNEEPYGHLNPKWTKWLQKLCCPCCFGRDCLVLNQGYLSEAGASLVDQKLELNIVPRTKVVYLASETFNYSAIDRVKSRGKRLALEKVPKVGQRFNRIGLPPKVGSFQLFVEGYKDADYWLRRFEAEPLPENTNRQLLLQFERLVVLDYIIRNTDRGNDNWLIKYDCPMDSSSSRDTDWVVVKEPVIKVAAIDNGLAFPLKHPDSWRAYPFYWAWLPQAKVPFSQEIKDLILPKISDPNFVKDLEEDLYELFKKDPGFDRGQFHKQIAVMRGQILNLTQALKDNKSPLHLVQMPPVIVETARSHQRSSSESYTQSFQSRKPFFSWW
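In this quantitative HTS, ADP production by PI4K2A was quantified luminescently after 1 h at ambient temperature; 100 microM adenosine served as plate-quality control.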
* = called active by the depositor; i = inactive; ? = inconclusive; . = not tested or not shown; + = active, no number. Unless noted, no stated cut-off is given here; in the data, active means activity change below about -65%; inconclusive means mostly about -30% to -63%; inactive means weaker than that. Unless noted, on the % scale 0 is the no-effect control and ±100 the full control effect.

SMILES | Six1-Eya2 blk | pAkt inh | PI5P4Ka inh | CtBP-E1A inh | PI4K2A inh
COc1cc2cc3c(N)c(C(=O)NCc4ccco4)sc3nc2cc1OC | ? | i | -10 | ? | -8
N=C1SCC(=O)N1c1ccccc1Cl | 4 | i | -9 | -21 | -1
CNc1cncc(-c2cccc(NS(C)(=O)=O)c2)n1 | ? | i | 4 | -67* | 5
Oc1ccc(/C=N/Nc2ncc(Br)cn2)c(O)c1 | -88* | i | 0 | -92* | 0
CCc1nnc(NS(=O)(=O)c2ccc(NCc3cc(Br)ccc3O)cc2)s1 | -18 | i | 6 | -30 | -5
C=CCN1c2ccccc2[C@]23C[C@@H](C(=O)OC)N(C(=O)c4cccs4)C2=NC(C(=O)OC)=C(C(=O)OC)[C@H]13 | 0 | i | -52* | . | 0
COc1ccc(OCc2cc(C(=O)NC3Cc4ccccc4C3)no2)c(Cl)c1 | 1 | i | -3 | -7 | 1
CCOC(=O)c1cnc(SC)nc1Oc1cccc(NC(=O)c2cccc(Cl)c2Cl)c1 | 20 | i | -2 | 2 | 2
C#CCOCCOCCOCCNc1nc(N2CCN(C(=O)CCCCCCCCCCNC(=O)[C@H](CCCCN)n3cc(CCCC(=O)O)nn3)CC2)nc(N2CCN(C(=O)CCCCCCCCCCNC(=O)[C@H](CCCCN)n3cc(CCCC(=O)O)nn3)CC2)n1 | 5 | i | -56* | . | -6
COc1ccc(C2C=C(c3ccccc3)Nc3nc(CCCO)nn32)cc1 (configuration not stated) | -4 | i | . | 3 | 6
COc1cc(C(c2c(C)[nH][nH]c2=O)c2c(C)[nH][nH]c2=O)cc([N+](=O)[O-])c1O | 2 | i | -60* | -5 | -18
CCN(CC)S(=O)(=O)c1cc(NC(=O)CN2C(=O)NC(C)(c3ccccc3)C2=O)ccc1C (configuration not stated) | -2 | i | 0 | 3 | 4
CN(CCOc1ccccc1)C(=O)C1CCN(C(=O)c2ccc(Cl)cc2)CC1 | 0 | i | 6 | -3 | -5
COCCn1c(SCC(=O)NC2CC2)nnc1-c1ccc(Cl)cc1 | -1 | i | 5 | . | 1
Cc1c(NC(=O)COc2cccc(Br)c2)c(=O)n(-c2ccccc2)n1C | -8 | i | 2 | -11 | -9
C/C(=N\NC(=O)c1cc(O)ccc1O)c1cccc(NC(=O)c2ccc(Cl)cc2)c1 | ? | i | -82* | -27 | -6
O=[N+]([O-])c1cc2c(cc1/C=N/n1c(-c3ccccn3)n[nH]c1=S)OCO2 | -83* | i | -8 | 8 | 0
COC(=O)[C@@]12C[C@@H](CC(=O)N3CCC(c4ccccc4)CC3)C(=O)N(CCc3ccc(OC)c(OC)c3)C1=CCC(C)(C)C2 | -19 | i | 4 | -19 | -5
CC(C)=CC1C(C(=O)NCCOc2ccccc2)C1(C)C (configuration not stated) | 10 | i | -1 | 5 | -1
N#CC1=C(N)SC(N)=C(C#N)C1c1ccc([N+](=O)[O-])cc1 | -8 | i | -84* | 7 | 11
Cc1nc2c(=O)n(C)c(=O)n(C)c2nc1Cl | -24 | i | 8 | 10 | -22
O=C(/C=C/c1ccc([N+](=O)[O-])cc1)OCC(=O)N1CCCCCC1 | -10 | i | 2 | -72* | 2
Fc1cccc(-c2ncc(-c3ccccc3)o2)c1 | 14 | i | -7 | 6 | -1
CN(C)c1nc(-c2ccccn2)nnc1-c1ccccc1 | -92* | i | -5 | -96* | -23
Cc1ccc(C)c(NC(=O)CSc2nc(C)cc(=O)[nH]2)c1 | . | . | . | . | -1
SMILES | Six1-Eya2 blk | pAkt inh | PI5P4Ka inh | CtBP-E1A inh | PI4K2A inh
COC(=O)[C@]12C[C@H](CC(=O)NCC3CCCCC3)C(=O)N(CCc3ccc(OC)c(OC)c3)C1=C[C@H](C(C)C)O[C@@H]2C1CC1 | . | . | . | . | -1
C/C(=N\NC(=O)c1cccc2ccccc12)c1ccccn1 | -91* | i | 1 | -92* | -1
O=c1c(C(c2c(O)nc3n(c2=O)CCS3)c2cccc3ccccc23)c(O)nc2n1CCS2 | -10 | i | -76* | -8 | -16
COc1ccc(CCNc2cc(=O)[nH]c(N)n2)cc1 | -69* | i | . | -80* | 1
O=c1[nH]c(=S)[nH]c2c1C(c1ccc(Br)cc1)c1c([nH]c(=S)[nH]c1=O)O2 | ? | i | -75* | -19 | -56*
Cc1nc2nc(CC(=O)O)[nH]n2c(=O)c1[N+](=O)[O-] | -2 | i | ? | 5 | -7
S=C(Nc1ccccn1)c1ccccn1 | -92* | i | -95* | -89* | -14
CCOc1cc(Br)cc(/C=N/NC(=O)c2cccnc2)c1O | -67* | i | 2 | -92* | 1
Cc1ccc2cc(CN(C(=O)c3ccco3)c3ccccc3C)c(=O)[nH]c2c1 | -2 | -112%* | -25 | -8 | 9
CCN(CC(=O)Nc1c(F)cccc1F)C(=O)C(C)SCc1nc2sc(C)c(C)c2c(=O)[nH]1 (configuration not stated) | -1 | i | -1 | -1 | 4
Oc1c(C(Nc2nccs2)c2ccc(C(F)(F)F)cc2)ccc2cccnc12 (configuration not stated) | ? | i | -24 | ? | 6
O=C(CN1CCSCC1)N/N=C/c1ccccc1F | 0 | -98%* | . | -3 | 3
COc1ccccc1-c1coc2cc(OC(=O)/C=C/c3ccccc3)ccc2c1=O | -17 | i | 8 | -68* | 19
CC(C)(C)c1ccc(C(=O)OCC(=O)NCc2ccco2)cc1 | -3 | i | 5 | -2 | -7
CCOC(=O)C1=CN(Cc2cccc(I)c2)S(=O)(=O)N(C)C1C (configuration not stated) | 12 | i | 17 | 27 | -3
Cc1ccc(C)n1-c1sccc1C(=O)O | -68* | i | -83* | -6 | -27
C=CCn1c(SCC(=O)c2ccc(O)c(O)c2)nnc1-c1ccc(OC)cc1 | -10 | i | -51* | -5 | -8
Cc1ccc(NC(=S)Nc2cccc(-c3n[nH]c(=S)o3)c2)cc1 | 1 | i | -68* | -14 | 3
NS(=O)(=O)c1ccc(NNC(=O)c2ccccc2)cc1 | 2 | i | 8 | . | 5
O=c1cc2c(=O)oc3cc(O)c(O)oc3c2c(O)c1O | -78* | i | -75* | -23 | 3
Cc1cc(C)cc(OCC(=O)NNC(=O)c2ccccn2)c1 | -68* | i | 5 | . | -20
Cc1ccc(S(=O)(=O)SC/C=C/CSS(=O)(=O)c2ccc(C)cc2)cc1 | 3 | i | -85* | 4 | -7
